# The source made the active and inactive calls. Calls follow the shape of the dose curve; as a rule, active = well fitted curve in the direction sought with a large enough effect; inactive = no such curve, though single readings can be large or run the other way.
# Target: ATP-dependent 6-phosphofructokinase (Geobacillus stearothermophilus) (UniProt P00512)
# Assay: Confirmatory Assay to Find Inhibitors of T. brucei phosphofructokinase: Counter Screen against Bacillus PFK
# Conditions: B. stearothermophilus PFK, ADP-Glo luminescence, 45 min; series mostly up to 57.5 µM; inhibition: at the top concentration
# Excerpt: Various species of the protozoan family Trypanosomatidae are responsible for a range of serious human diseases in tropical and subtropical areas of the world. […] Many of the disorders caused by trypanosomatids are fatal if left untreated, but most currently used drugs are inefficient and toxic. […] Oxidative metabolism involving the mitochondrial tricarboxylic acid cycle and oxidative phosphorylation are repressed in these parasites, and recent RNA interference (RNAi) experiments have shown that even partial depletion of certain individual glycolytic enzymes can lead to the death of cultured parasites. One such glycolytic enzyme, phosphofructokinase (PFK), catalyzes the formation of fructose-1,6-bisphosphate (F1,6BP) and ADP from fructose-6-phosphate (F6P) and ATP, and in many metabolic circumstances makes an important contribution to the control of flux through the glycolytic pathway. As a specific glycolytic target, PFK is particularly attractive as it catalyzes the first irreversible step in glycolysis, and structural and kinetic studies have shown very substantial and essential differences from corresponding host enzymes, allowing for the discovery of parasite-selective inhibitors. A luminescent biochemical assay was performed that used luciferase-based nucleotide detection (ADP-Glo, Promega) to examine the effect of identified actives against a bacterial isoform of PFK, namely Bacillus stearothermophilus, for target specificity. The assay is identical in concept to the T. brucei PFK qHTS assay, but instead uses the B. stearothermophilus isoform of PFK (Sigma, St. Louis, MO) and ATP/F6P at bacterial isoform-specific Km concentrations. NIH Chemical Genomics Center [NCGC] NIH Molecular Libraries Probe Centers Network [MLPCN] MLPCN Grant: MH092153-01 Assay Submitter (PI): Malcom Walkinshaw, University of Edinburgh
# Substrate buffer was dispensed into white, solid 1536-well plates at 3 uL/well in 0.1M triethanolamine (TEA) buffer, pH 8.0, containing final concentrations of 5 mM MgCl2, 0.01% Tween20, 0.6 mM fructose-6-phosphate (F6P) and 0.1 mM ATP. Then, 23 nl of compounds or DMSO were delivered to each well using a pin tool. One uL of B. stearothermophilus PFK (0.1 M TEA, 0.01% Tween20, 0.1% bovine serum albumin (BSA) and 10 nM PFK, final concentrations) was then dispensed, and plates were incubated at room temperature for 45 min. The luminescent detection reagent, ADP-Glo (Promega), was then added in two steps: the first reagent, ADP-Glo (which converts remaining uncatalyzed ATP), was added at 2.5 uL/well and incubated for ten minutes at room temperature, and the second component, Kinase Detection reagent (which converts ADP to ATP as a substrate for luciferase-based luminescence), was added immediately after at 5uL/well, followed by one final ten minute room temperature incubation. The plates were measured on a ViewLux plate reader for luminescent signal using a clear filter with a one second exposure. The %Activity was determined from the corrected luminescence values. 1x (1.25nM) and 0x PFK enzyme controls (untreated) were included to normalize %Activity of identified inhibitors; 0x enzyme values corresponded to 100%Activity (full inhibition), while 1x PFK enzyme values were used to normalize 0% Activity (no inhibition).
row,Compound,inhibition
1,Cc1cc(NS(=O)(=O)c2ccc(NC(=O)Cc3ccccc3)cc2)no1,1.27% (inactive)
2,Cc1cc(NS(=O)(=O)c2ccc(NC(=O)Cc3ccc(C)c(F)c3)cc2)no1,7.42% (inactive)
3,Cc1cc(NS(=O)(=O)c2ccc(NCCc3ccc(Cl)c(Cl)c3)cc2)no1,6.15% (inactive)
4,Cc1cc(NS(=O)(=O)c2cccc(NC(=O)Cc3ccc(Cl)c(Cl)c3)c2)no1,6.88% (inactive)
5,Cc1cc(NS(=O)(=O)c2ccc(NC(=O)Cc3ccc(Cl)c(F)c3)cc2)no1,7.83% (inactive)
6,CN(C)c1cccc(NS(=O)(=O)c2ccc(NC(=O)Cc3ccc(Cl)c(Cl)c3)cc2)c1,10% (inactive)
7,Cc1cc(NS(=O)(=O)c2ccc(NC(=O)c3ccc(Cl)c(Cl)c3)cc2)no1,4.5% (inactive)
8,O=C(Cc1ccc(Cl)c(Cl)c1)Nc1ccc(S(=O)(=O)Nc2cccc(C(=O)O)c2)cc1,11.7% (inactive)
9,Cc1cc(NS(=O)(=O)c2ccc(NC(=O)Cc3ccc(Cl)c(Cl)c3)cc2)on1,11.4% (inactive)
10,Cc1cc(NS(=O)(=O)c2ccc(NC(=O)Cc3ccc(C)c(C)c3)cc2)no1,1.26% (inactive)
11,O=C(Cc1ccc(Cl)c(Cl)c1)Nc1ccc(S(=O)(=O)Nc2ccc(C(=O)O)cc2)cc1,3.89% (inactive)
12,Cc1cc(NS(=O)(=O)c2ccc(NC(=O)Cc3ccc(Cl)cc3Cl)cc2)no1,7.84% (inactive)
13,Cc1cc(NS(=O)(=O)c2ccc(NC(=O)CCc3ccc(Cl)c(Cl)c3)cc2)no1,7.06% (inactive)
14,Cc1cc(NS(=O)(=O)c2ccc(NC(=O)Cc3ccc4ccccc4c3)cc2)no1,5.31% (inactive)
15,Cc1cc(N[S+](=O)([O-])c2ccc3cc(NC(=O)Cc4ccc(Cl)c(Cl)c4)ccc3c2)no1,1.3% (inactive)
16,Cc1cc(NS(=O)(=O)c2ccc(NC(=O)Cc3ccc(Cl)cc3)cc2)no1,7.74% (inactive)
17,Cc1cc(NS(=O)(=O)CCNC(=O)Cc2ccc(Cl)c(Cl)c2)no1,6.94% (inactive)
18,Cc1cc(NS(=O)(=O)Cc2ccc(NC(=O)Cc3ccc(Cl)c(Cl)c3)cc2)no1,12.5% (inactive)
19,Cc1cc(NS(=O)(=O)c2ccc(NC(=O)Cc3ccc(Cl)c(C(F)(F)F)c3)cc2)no1,6.45% (inactive)
20,Cc1cc(NS(=O)(=O)c2ccc(NC(=O)Cc3ccc(Cl)c(Cl)c3)cc2)n(C)n1,9.44% (inactive)

row,Compound,inhibition
1,Cc1cc(NS(=O)(=O)c2ccc(NS(=O)(=O)Cc3ccc(Cl)c(Cl)c3)cc2)no1,10.1% (inactive)
2,O=C(Cc1ccc(Cl)c(Cl)c1)Nc1ccc(S(=O)(=O)Nc2ccon2)cc1,7.77% (inactive)
3,Cc1cc(N[S+](=O)([O-])c2ccc(NC(=O)Cc3ccc(Cl)nc3)cc2)no1,7.09% (inactive)
4,O=C(Cc1ccc(Cl)c(Cl)c1)Nc1ccc(S(=O)(=O)Nc2cccc(O)c2)cc1,5.79% (inactive)
5,Cc1cc(NC(=O)c2csc(NC(=O)Cc3ccc(Cl)c(Cl)c3)n2)no1,10.4% (inactive)
6,COc1ccc(CC(=O)Nc2ccc(S(=O)(=O)Nc3cc(C)on3)cc2)cc1OC,8.18% (inactive)
7,O=C(Cc1ccc(Cl)c(Cl)c1)Nc1ccc(S(=O)(=O)Nc2ccn[nH]2)cc1,12.7% (inactive)
8,COc1ccc(CC(=O)Nc2ccc(S(=O)(=O)Nc3cc(C)on3)cc2)cc1C,5.25% (inactive)
9,Cc1cc(NS(=O)(=O)c2ccc(NC(=O)C(C)(C)c3ccc(Cl)c(Cl)c3)cc2)no1,8.27% (inactive)
10,Cc1cc(NS(=O)(=O)C2CCN(C(=O)Cc3ccc(Cl)c(Cl)c3)CC2)no1,5.05% (inactive)
11,Cc1cc(NS(=O)(=O)c2ccc(NC(=O)Cc3ccc(Cl)c(Cl)c3)cc2)no1,-2.25% (inactive)
12,Cc1cc(NS(=O)(=O)c2ccc(C(=O)NCc3ccc(Cl)c(Cl)c3)cc2)no1,12.6% (inactive)
13,Cc1cc(NS(=O)(=O)c2ccc(NC(=O)Cc3cccc(Cl)c3)cc2)no1,5.01% (inactive)
14,CCOC(=O)c1cccc(NS(=O)(=O)c2ccc(NC(=O)Cc3ccc(Cl)c(Cl)c3)cc2)c1,11.7% (inactive)
15,Cc1cc(NS(=O)(=O)c2ccc(N(C)C(=O)Cc3ccc(Cl)c(Cl)c3)cc2)no1,2.87% (inactive)
16,O=C(Cc1ccc(Cl)c(Cl)c1)Nc1ccc(S(=O)(=O)Nc2cncnc2)cc1,8.9% (inactive)
17,Cc1cc(NC(=O)c2ccc(NC(=O)Cc3ccc(Cl)c(Cl)c3)cc2)no1,9.14% (inactive)
18,O=C(Cc1ccc(Cl)c(Cl)c1)Nc1ccc(S(=O)(=O)Nc2ccccc2)cc1,9.48% (inactive)
19,O=C(Cc1ccc(Cl)c(Cl)c1)Nc1ccc(S(=O)(=O)O)cc1,13.4% (inactive)
20,Cc1cc(N(C)S(=O)(=O)c2ccc(NC(=O)Cc3ccc(Cl)c(Cl)c3)cc2)no1,7.13% (inactive)
